Results taken from PubChem BioAssay.
Where “and” joins values, the source holds several entries; their conditions need not be identical. Identical values can stand only once. For some of these results: Measured potencies and affinities stand elsewhere. More than one record can exist for a structure, and the calls need not agree. Calls of active or inactive are those of the source. Unless noted, how the calls were made is not given here.

Legend:
[1] = antimalarial activity against Dd2 strain (AID 2302;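 active means growth inhibition above 50% at the single 2 µM test dose, taken to imply half-maximal potency below 2 µM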;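 further: 0% = DMSO untreated growth and 100% = chloroquine plus artemisinin killed control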); conditions: P. falciparum Dd2 in RBCs, LDH growth readout, 72 h; at 2 µM; stronger effect = higher value
[2] = HepG2 cytotoxicity, primary screen, cytotoxicity control for P. falciparum antimalarial project, cell-based, ATP luminescence (AID 2303;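 active means inhibition above 50%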;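 further: 0% = DMSO wells and 100% = digitonin-killed cells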); conditions: HepG2 viability, 24-48 h, at 10 µM, stronger effect = higher value
[3] = target: L-lactate dehydrogenase (Plasmodium falciparum (isolate CDC / Honduras)) (UniProt Q27743); assay: PfLDH activity inhibition – cell lysate, 3D7 strain, counter-screen for P. falciparum growth inhibition project (AID 2304);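 further: 0% = vehicle and 100% = reference inhibitor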; conditions: P. falciparum 3D7 crude extract, LDH APAD/NBT absorbance; at 2 µM; stronger effect = higher value
Sequence of L-lactate dehydrogenase (Plasmodium falciparum (isolate CDC / Honduras)) (Q27743 whole entry, looked up): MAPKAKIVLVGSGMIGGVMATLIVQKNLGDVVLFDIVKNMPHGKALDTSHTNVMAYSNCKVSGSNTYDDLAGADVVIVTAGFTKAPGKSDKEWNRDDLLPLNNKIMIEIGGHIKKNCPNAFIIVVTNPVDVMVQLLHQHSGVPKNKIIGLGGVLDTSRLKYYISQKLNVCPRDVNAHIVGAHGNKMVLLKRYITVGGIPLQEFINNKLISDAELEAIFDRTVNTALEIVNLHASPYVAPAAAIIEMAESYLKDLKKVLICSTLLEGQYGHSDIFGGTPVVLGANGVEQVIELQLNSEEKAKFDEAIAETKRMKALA

[4] = inhibition of 3D7 malaria parasite growth – strain 3D7 (AID 2306);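 further: 0% = DMSO wells and 100% = chloroquine plus artemisinin control wells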; conditions: P. falciparum 3D7 erythrocytic growth, LDH absorbance, 72 h; at 2 µM; stronger effect = higher value
[5] = target: Calcium-dependent protein kinase 1 (Plasmodium falciparum (isolate 3D7)) (UniProt P62344); assay: PfCDPK1 kinase inhibitors, biochemical, TCAMS library (AID 1159585; cut-off not given, nearly all actives have IC50 up to about 0.98 µM;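 further: inhibitors leave more ATP so luminescence rises with inhibition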); conditions: recombinant PfCDPK1, Kinase-Glo ATP depletion luminescence
Sequence of Calcium-dependent protein kinase 1 (Plasmodium falciparum (isolate 3D7)) (P62344 whole entry, looked up): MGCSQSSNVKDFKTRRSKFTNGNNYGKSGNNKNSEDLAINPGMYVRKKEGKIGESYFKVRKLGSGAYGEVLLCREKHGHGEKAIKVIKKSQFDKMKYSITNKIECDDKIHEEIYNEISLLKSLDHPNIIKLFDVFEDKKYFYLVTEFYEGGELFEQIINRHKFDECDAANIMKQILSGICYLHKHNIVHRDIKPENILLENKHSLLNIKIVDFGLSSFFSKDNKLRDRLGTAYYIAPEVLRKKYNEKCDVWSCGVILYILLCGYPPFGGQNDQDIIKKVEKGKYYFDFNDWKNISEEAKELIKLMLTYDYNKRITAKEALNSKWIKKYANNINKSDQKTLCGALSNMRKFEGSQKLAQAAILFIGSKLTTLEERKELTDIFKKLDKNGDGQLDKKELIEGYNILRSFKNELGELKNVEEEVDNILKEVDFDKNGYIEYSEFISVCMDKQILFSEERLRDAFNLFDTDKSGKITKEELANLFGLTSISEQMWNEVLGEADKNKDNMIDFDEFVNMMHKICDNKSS

[6] = target: Plasmodium falciparum protein kinase 6 (PK6, PF3D7_1337100) (UniProt Q8IDW1); assay: PfPK6 kinase inhibitors, biochemical, TCAMS library (AID 1159586); conditions: recombinant PfPK6, Kinase-Glo ATP depletion luminescence
Sequence of Plasmodium falciparum protein kinase 6 (PK6, PF3D7_1337100) (Q8IDW1 1-305): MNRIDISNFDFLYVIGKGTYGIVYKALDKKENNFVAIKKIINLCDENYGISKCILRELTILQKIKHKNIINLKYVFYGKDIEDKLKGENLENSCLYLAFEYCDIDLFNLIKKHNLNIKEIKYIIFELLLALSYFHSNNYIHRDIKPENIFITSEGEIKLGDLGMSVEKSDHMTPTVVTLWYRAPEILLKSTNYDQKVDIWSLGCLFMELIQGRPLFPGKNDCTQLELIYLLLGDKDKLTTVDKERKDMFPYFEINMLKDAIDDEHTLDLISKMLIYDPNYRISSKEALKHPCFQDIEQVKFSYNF

[7] = target: Protein kinase 7 (PK7), Plasmodium falciparum 3D7 (PF3D7_0213400) (UniProt Q7YTF7); assay: inhibition of Plasmodium PK7 catalytic activity – biochemical, TCAMS antimalarial set, Kinase-Glo luminescence (AID 1159587); conditions: recombinant PfPK7, Kinase-Glo ATP depletion luminescence
Sequence of Protein kinase 7 (PK7), Plasmodium falciparum 3D7 (PF3D7_0213400) (Q7YTF7 1-343): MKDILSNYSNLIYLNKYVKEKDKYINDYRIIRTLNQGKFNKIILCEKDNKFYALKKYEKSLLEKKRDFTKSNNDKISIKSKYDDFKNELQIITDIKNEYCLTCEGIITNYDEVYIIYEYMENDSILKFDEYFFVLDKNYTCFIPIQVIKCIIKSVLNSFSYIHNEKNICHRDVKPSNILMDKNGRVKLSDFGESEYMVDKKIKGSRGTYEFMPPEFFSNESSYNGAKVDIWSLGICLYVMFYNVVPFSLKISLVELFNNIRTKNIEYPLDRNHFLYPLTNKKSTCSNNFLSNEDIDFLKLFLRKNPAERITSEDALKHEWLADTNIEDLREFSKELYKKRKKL

[8] = target: Calcium-dependent protein kinase 4 (Plasmodium falciparum (isolate 3D7)) (UniProt Q8IBS5); assay: PfCDPK4 kinase inhibitors, biochemical, TCAMS library (AID 1159588; cut-off not given, nearly all actives have IC50 up to about 0.91 µM); conditions: recombinant PfCDPK4, Kinase-Glo ATP depletion luminescence
Sequence of Calcium-dependent protein kinase 4 (Plasmodium falciparum (isolate 3D7)) (Q8IBS5 whole entry, looked up): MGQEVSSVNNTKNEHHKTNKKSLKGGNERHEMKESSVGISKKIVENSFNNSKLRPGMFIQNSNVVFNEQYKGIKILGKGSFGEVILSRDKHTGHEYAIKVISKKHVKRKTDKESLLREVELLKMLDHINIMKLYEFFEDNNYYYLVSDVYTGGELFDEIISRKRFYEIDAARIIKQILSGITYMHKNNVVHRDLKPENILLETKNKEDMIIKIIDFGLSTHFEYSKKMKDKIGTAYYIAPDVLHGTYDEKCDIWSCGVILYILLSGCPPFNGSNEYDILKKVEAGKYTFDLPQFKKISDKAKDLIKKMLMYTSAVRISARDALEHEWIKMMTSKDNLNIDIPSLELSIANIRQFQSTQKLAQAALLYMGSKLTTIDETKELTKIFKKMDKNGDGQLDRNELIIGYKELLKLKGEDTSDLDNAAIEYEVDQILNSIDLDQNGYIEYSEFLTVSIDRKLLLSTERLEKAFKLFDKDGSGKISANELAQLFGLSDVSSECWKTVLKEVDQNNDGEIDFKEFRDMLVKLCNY

CC(C)CN1CCC(N(C)c2cc(NC(=O)c3cccc(F)c3)ccn2)CC1
inactive: growth inhibition [1] 10% | inhibition [2] 8% | inhibition [3] -1% | outcome [5] | outcome [6] | outcome [7] | outcome [8]
active: growth inhibition [4] 97%

C1=C(c2c[nH]c3ccccc23)CCN(Cc2ccccc2)C1
inactive: inhibition [2] 22% | inhibition [3] -1% | outcome [5] | outcome [6] | outcome [7] | outcome [8]
active: growth inhibition [1] 80% | growth inhibition [4] 91%

CO/C=C(/C(=O)OC)c1ccccc1Oc1cc(Oc2ccccc2C#N)ncn1
active: growth inhibition [1] 98% | growth inhibition [4] 98%
inactive: inhibition [2] 7% | inhibition [3] 3% | outcome [5] | outcome [6] | outcome [7] | outcome [8]

COc1ccc(CC(C)NCC(O)c2cccc(Cl)c2F)cc1 (centres undefined)
active: growth inhibition [1] 59% | growth inhibition [4] 88%
inactive: inhibition [2] 3% | inhibition [3] -6% | outcome [5] | outcome [6] | outcome [7] | outcome [8]

CC1(CCCCN2CC=C(c3c[nH]c4ccccc34)CC2)C(=O)Nc2ccccc21 (centres undefined)
inactive: inhibition [2] 3% | inhibition [3] 4% | outcome [5] | outcome [6] | outcome [7] | outcome [8]
active: growth inhibition [1] 90% | growth inhibition [4] 94%

CC(Cc1ccc(CSC(C)C)cc1)NCC(O)c1cccc(Cl)c1 (centres undefined)
inactive: inhibition [2] 11% | inhibition [3] -8% | outcome [5] | outcome [6] | outcome [7] | outcome [8]
active: growth inhibition [1] 98% | growth inhibition [4] 98%

O=C(/C=C/c1ccc(Cl)c(Cl)c1)NC1CCC(CN2CCC(c3c[nH]c4cc(C(F)(F)F)ccc34)CC2)CC1 (centres undefined)
active: growth inhibition [4] 98% and 102%
inactive: inhibition [2] 11% and 40% | inhibition [3] 1% and 6% | outcome [5] | outcome [6] | outcome [7] | outcome [8]
38% (inactive) and 85% (active): growth inhibition [1]

COc1cc(CN2CCN(c3ccnc(N(C)C4CCN(C)CC4)n3)CC2)cc(Cl)c1O
inactive: inhibition [2] 11% | inhibition [3] -5% | outcome [5] | outcome [6] | outcome [7] | outcome [8]
active: growth inhibition [1] 63% | growth inhibition [4] 94%

C=C[C@H]1CN2CC[C@@H]1C[C@H]2[C@H](O)c1cc(-c2ccc(F)cc2)nc2ccc(OC)cc12
active: growth inhibition [1] 98% | growth inhibition [4] 99%
inactive: inhibition [2] 5% | inhibition [3] -1% | outcome [5] | outcome [6] | outcome [7] | outcome [8]

CC[C@H]1CN2CC[C@H]1C[C@H]2[C@H](O)c1cc(-c2cccc(C)c2)nc2ccc(OC)cc12
inactive: inhibition [2] 15% | inhibition [3] 3% | outcome [5] | outcome [6] | outcome [7] | outcome [8]
active: growth inhibition [1] 100% | growth inhibition [4] 100%

CCCCCCCc1cc(O)c2c3c(c(=O)oc2c1)CN(C)CC3
inactive: inhibition [2] -5% | inhibition [3] 3% | outcome [5] | outcome [6] | outcome [7] | outcome [8]
active: growth inhibition [1] 100% | growth inhibition [4] 97%

CN(CC(=O)N1CCN(S(=O)(=O)c2cccc(Cl)c2)CC1CN1CCCC1)c1ccc(Cl)c(Cl)c1 (centres undefined)
inactive: growth inhibition [1] 32% | inhibition [2] 32% | inhibition [3] -1% | outcome [5] | outcome [6] | outcome [7] | outcome [8]
active: growth inhibition [4] 89%

O=C(NC1CCC(CN2CCC(c3c[nH]c4ccccc34)CC2)CC1)[C@H]1Cc2ccccc2CN1 (some centres undefined)
inactive: growth inhibition [1] 35% | inhibition [2] 29% | inhibition [3] 3% | outcome [5] | outcome [6] | outcome [7] | outcome [8]
active: growth inhibition [4] 89%

O=C(CC1CCCC1)N(CC1CCN(Cc2ccc(C(F)(F)F)cc2)CC1)c1ccc(N2CCOCC2)c(F)c1
active: growth inhibition [1] 97% | growth inhibition [4] 92%
inactive: inhibition [2] 10% | inhibition [3] -1% | outcome [5] | outcome [6] | outcome [7] | outcome [8]

C/C=C1\CN2CC[C@H]1C[C@H]2[C@H](O)c1ccnc2ccc(OC)cc12
active: growth inhibition [4] 102% and 99%
45% (inactive) and 61% (active): growth inhibition [1]
inactive: inhibition [2] -12% and -9% | inhibition [3] 4% and -10% | outcome [5] | outcome [6] | outcome [7] | outcome [8]

N#Cc1ccc(N(CCCO)Cc2ccccc2C(F)(F)F)cc1C(F)(F)F
active: growth inhibition [4] 91%
inactive: growth inhibition [1] 23% | inhibition [2] 7% | inhibition [3] -5% | outcome [5] | outcome [6] | outcome [7] | outcome [8]

CNCCN(C)C(=O)Oc1c(Cl)c(C)nc(C)c1-c1ccc(Oc2ccc(OC(F)(F)F)cc2)cc1
active: growth inhibition [1] 96% | growth inhibition [4] 97%
inactive: inhibition [2] -2% | inhibition [3] -2% | outcome [5] | outcome [6] | outcome [7] | outcome [8]

O=C(Nc1cc(C(F)(F)F)cc(C(F)(F)F)c1)NC1CCC(CN2CCC(c3c[nH]c4ccccc34)CC2)CC1 (centres undefined)
19% (inactive) and 58% (active): inhibition [2]
inactive: inhibition [3] 8% and -8% | outcome [5] | outcome [6] | outcome [7] | outcome [8]
active: growth inhibition [1] 72% and 98% | growth inhibition [4] 97% and 101%

O=C(/C=C/c1ccsc1)NC1CCC(CN2CCC(c3c[nH]c4ccccc34)CC2)CC1 (centres undefined)
active: growth inhibition [4] 82%
inactive: growth inhibition [1] 20% | inhibition [2] 29% | inhibition [3] -1% | outcome [5] | outcome [6] | outcome [7] | outcome [8]

Cc1[nH]c2ccccc2c1C1=CCN(CCCCCC23CCCc4cccc(c42)NC3=O)CC1 (centres undefined)
inactive: inhibition [2] 11% | inhibition [3] 5% | outcome [5] | outcome [6] | outcome [7] | outcome [8]
active: growth inhibition [1] 91% | growth inhibition [4] 94%

CCOC(=O)c1c(CN2CCN(C)CC2)n(Cc2ccccc2)c2cc(Br)c(O)cc12
active: growth inhibition [4] 100%
inactive: growth inhibition [1] 46% | inhibition [2] 11% | inhibition [3] -5% | outcome [5] | outcome [6] | outcome [7] | outcome [8]

COc1ccc(C(=O)[C@H]2C[C@@H]2CN2CC=C(c3c[nH]c4cccc(Br)c34)CC2)cc1
inactive: inhibition [2] 32% | inhibition [3] -3% | outcome [5] | outcome [6] | outcome [7] | outcome [8]
active: growth inhibition [1] 67% | growth inhibition [4] 88%

COC(=O)c1ccc(CC(C)NCC(O)c2cccc(Cl)c2Cl)cc1 (centres undefined)
inactive: inhibition [2] -1% | inhibition [3] -6% | outcome [5] | outcome [6] | outcome [7] | outcome [8]
active: growth inhibition [1] 98% | growth inhibition [4] 98%

Cc1nc(-c2ccc(-c3ccc(C(=O)Nc4ccc5c(c4)C4(CCNCC4)CO5)cc3)c(C)c2)no1
active: growth inhibition [4] 90%
inactive: growth inhibition [1] 15% | inhibition [2] 37% | inhibition [3] -3% | outcome [5] | outcome [6] | outcome [7] | outcome [8]

O=C(/C=C/c1ccc(Cl)c(Cl)c1)NC1CCC(CN2CC[C@H](c3c[nH]c4ccccc34)[C@@H](O)C2)CC1 (some centres undefined)
active: growth inhibition [1] 87% | growth inhibition [4] 101%
inactive: inhibition [2] 30% | inhibition [3] -7% | outcome [5] | outcome [6] | outcome [7] | outcome [8]

CC(Cc1ccc(NC(=O)[C@H](C)NCCc2cccc(Cl)c2)cc1)NCCc1cccc(Cl)c1 (some centres undefined)
inactive: inhibition [3] 2% | outcome [5] | outcome [6] | outcome [7] | outcome [8]
active: growth inhibition [1] 54% | inhibition [2] 99% | growth inhibition [4] 100%

COc1ccc(C2CNCc3c2cc(OC)c(OC)c3Cl)cc1 (centres undefined)
active: growth inhibition [4] 98%
inactive: growth inhibition [1] 3% | inhibition [2] 42% | inhibition [3] 2% | outcome [5] | outcome [6] | outcome [7] | outcome [8]

O=C(Cc1c(-c2ccccc2)[nH]c2ccccc12)NC1CCC(CN2CCC(c3c[nH]c4ccccc34)CC2)CC1 (centres undefined)
inactive: inhibition [2] 31% | inhibition [3] 1% | outcome [5] | outcome [6] | outcome [7] | outcome [8]
active: growth inhibition [1] 75% | growth inhibition [4] 103%

COc1ccc2[nH]cc(C3C[C@H]4CC[C@@H](C3)N4CCC3CCN(C(=O)/C=C/c4ccc(Cl)c(Cl)c4)CC3)c2c1 (some centres undefined)
active: growth inhibition [1] 80% | growth inhibition [4] 101%
inactive: inhibition [2] 38% | inhibition [3] 5% | outcome [5] | outcome [6] | outcome [7] | outcome [8]

O=C(/C=C/c1ccc(Cl)c(Cl)c1)NC1CCC(CN2CCC(c3c[nH]c4ccc(O)cc34)CC2)CC1 (centres undefined)
active: growth inhibition [1] 99% and 101% | growth inhibition [4] 100% and 101%
inactive: inhibition [2] 38% and 35% | inhibition [3] -1% and 6% | outcome [5] | outcome [6] | outcome [7] | outcome [8]

Cc1ccc(CC(C)NCC(O)c2cccc(Cl)c2)cc1F (centres undefined)
active: growth inhibition [1] 88% | growth inhibition [4] 95%
inactive: inhibition [2] 1% | inhibition [3] -2% | outcome [5] | outcome [6] | outcome [7] | outcome [8]

O=C(NC1CCC(CN2CCC(c3c[nH]c4ccccc34)CC2)CC1)c1cc(-c2cccc(Cl)c2)n(-c2ccc(Cl)cc2Cl)n1 (centres undefined)
active: inhibition [2] 53% | growth inhibition [4] 81%
inactive: growth inhibition [1] 25% | inhibition [3] -5% | outcome [5] | outcome [6] | outcome [7] | outcome [8]

Oc1ccc2[nH]cc(C3=CCN(CCc4ccccc4)CC3)c2c1
inactive: inhibition [2] 11% | inhibition [3] 3% | outcome [5] | outcome [6] | outcome [7] | outcome [8]
active: growth inhibition [1] 60% | growth inhibition [4] 96%

O=C(/C=C/c1cc(C(F)(F)F)ccc1F)NC1CCC(CN2CCC(c3c[nH]c4ccccc34)CC2)CC1 (centres undefined)
inactive: inhibition [2] 5% | inhibition [3] -5% | outcome [5] | outcome [6] | outcome [7] | outcome [8]
active: growth inhibition [1] 66% | growth inhibition [4] 101%

Cc1[nH]c2ccccc2c1C1=CCN(CCCCCNC(=O)/C=C/c2ccc(Cl)c(Cl)c2)CC1
active: growth inhibition [1] 89% | growth inhibition [4] 97%
inactive: inhibition [2] 28% | inhibition [3] -1% | outcome [5] | outcome [6] | outcome [7] | outcome [8]

CC[C@H]1CN2CC[C@H]1C[C@H]2[C@H](O)c1cc(-c2ccc(F)cc2C)nc2ccc(OC)cc12
active: growth inhibition [1] 100% | growth inhibition [4] 99%
inactive: inhibition [2] -2% | inhibition [3] -3% | outcome [5] | outcome [6] | outcome [7] | outcome [8]

Cc1ccc(CC(C)NCC(O)c2cccc(C(F)(F)F)c2)cc1F (centres undefined)
inactive: inhibition [2] 15% | inhibition [3] 3% | outcome [5] | outcome [6] | outcome [7] | outcome [8]
active: growth inhibition [1] 91% | growth inhibition [4] 97%

O=C(NC1CCC(CN2CCC(c3c[nH]c4ccccc34)CC2)CC1)c1cn(Cc2ccccc2)c2ccccc12 (centres undefined)
inactive: growth inhibition [1] 48% | inhibition [3] -3% | outcome [5] | outcome [6] | outcome [7] | outcome [8]
active: inhibition [2] 84% | growth inhibition [4] 91%
